Hit rate of the full screen: of about 310,000 compounds, about 2,200 (0.71%) showed an effect of 50% or more. The effect is printed as a negative number. This excerpt belongs to a sample that is enriched for strong results.
These compounds were tested against human ether-à-go-go-related gene (hERG) potassium channel (human, UniProt Q12809) (assay: primary screen, population patch clamp on CHO cells stably expressing hERG; higher = less effect of the substance).
Chain of human ether-à-go-go-related gene (hERG) potassium channel (Q12809 whole entry, looked up): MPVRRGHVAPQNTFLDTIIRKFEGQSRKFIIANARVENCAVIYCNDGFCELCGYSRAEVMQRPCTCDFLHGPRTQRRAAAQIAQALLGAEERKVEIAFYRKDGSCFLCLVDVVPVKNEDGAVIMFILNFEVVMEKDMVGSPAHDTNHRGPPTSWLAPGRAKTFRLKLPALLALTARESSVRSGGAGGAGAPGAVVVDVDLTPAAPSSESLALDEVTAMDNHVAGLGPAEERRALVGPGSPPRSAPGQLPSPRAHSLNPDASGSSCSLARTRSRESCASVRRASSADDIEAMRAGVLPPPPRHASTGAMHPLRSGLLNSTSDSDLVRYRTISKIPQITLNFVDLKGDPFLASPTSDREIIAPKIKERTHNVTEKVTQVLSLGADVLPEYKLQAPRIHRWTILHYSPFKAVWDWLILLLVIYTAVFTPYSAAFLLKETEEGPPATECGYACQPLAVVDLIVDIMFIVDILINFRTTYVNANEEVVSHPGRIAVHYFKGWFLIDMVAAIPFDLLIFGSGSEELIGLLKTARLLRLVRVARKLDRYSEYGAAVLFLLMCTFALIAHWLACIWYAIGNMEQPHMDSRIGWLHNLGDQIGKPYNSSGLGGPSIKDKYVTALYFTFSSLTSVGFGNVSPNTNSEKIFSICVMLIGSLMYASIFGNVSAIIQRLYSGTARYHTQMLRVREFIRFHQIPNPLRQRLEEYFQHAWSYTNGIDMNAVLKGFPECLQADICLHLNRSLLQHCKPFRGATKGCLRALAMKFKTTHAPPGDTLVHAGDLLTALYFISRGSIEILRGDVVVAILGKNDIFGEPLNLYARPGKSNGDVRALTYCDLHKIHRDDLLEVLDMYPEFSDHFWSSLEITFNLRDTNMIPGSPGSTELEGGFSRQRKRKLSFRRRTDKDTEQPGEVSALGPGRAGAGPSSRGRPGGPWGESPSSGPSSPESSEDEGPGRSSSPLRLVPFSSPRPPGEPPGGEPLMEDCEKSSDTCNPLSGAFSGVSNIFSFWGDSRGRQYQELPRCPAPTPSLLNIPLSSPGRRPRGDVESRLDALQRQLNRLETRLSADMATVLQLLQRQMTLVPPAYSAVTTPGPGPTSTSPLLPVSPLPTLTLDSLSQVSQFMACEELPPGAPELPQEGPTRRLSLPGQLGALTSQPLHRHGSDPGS

Structure (SMILES) | hERG current change (%, negative = inhibition) at 1uM
O=C(Nc1ccnn1C1CCN(Cc2ccccc2F)CC1)C1CCCC1 | -6.15%
C(=N\n1cnnc1)/c1cccs1 | 5.5%
Cc1ccc(-c2ccnc3c(Cl)c(C)nn23)cc1 | 13.3%
CCN(CC(=O)NCc1ccc(F)cc1)Cc1nc2cc(Cl)ccc2c(=O)[nH]1 | -52.5%
COCCCN1C(=O)C(=O)/C(=C(/O)c2ccc(S(=O)(=O)N3CCOCC3)cc2)C1c1ccc(F)cc1 (centres unmarked) | 6.04%
COC(=O)c1oc2ccc(OC)cc2c1N | 14.9%
CCCn1ncc(CN2CCC(n3nccc3NC(=O)c3ccccc3Cl)CC2)c1C | -47.6%
CCOCCCNc1nc(C(F)(F)F)nc2c1nnn2Cc1ccccc1Cl | 15.9%
CCCN1C2CCCC1CC(NC(=S)Nc1cc(C)cc(C)c1)C2 (centres unmarked) | -81.4%
Cc1nc(C)c(C(=O)NCc2ccccc2Cl)o1 | 10.8%
CCS(=O)(=O)c1ccc(O)c(NC(=O)COc2ccccc2)c1 | 12.6%
O=c1[nH]c(CN2CCOCC2)nc2cc(Cl)ccc12 | 4.78%
CN1C(C(=O)NCc2ccc(OC(F)(F)F)cc2)CC2Cn3c(nc4cc5ccccc5cc43)C21 (centres unmarked) | -14.7%
N=C1/C(=C/c2ccc(OCc3ccccc3F)cc2)C(=O)N=C2SC(CC(=O)N3CCOCC3)=NN12 | 12.2%
COc1cc(OC)c(NC(=O)c2cncn2-c2ccc(F)cc2)cc1Cl | 5.23%
COc1ccc2nc(C)cc(N3CCC(C(N)=O)CC3)c2c1 | -2.62%
CC(=O)Nc1ccc(/C=N/NC(=O)CCN2CCN(c3ccccc3)CC2)cc1 | 5.44%
Cc1ccc(C(=O)N/C(=C\c2ccco2)C(=O)NCCCn2ccnc2)cc1C | -15.7%
Cc1ccccc1OCC(O)Cn1c(=N)n(CCN2CCOCC2)c2ccccc21.Cl (centres unmarked) | -25.3%
CCOC(=O)c1csc(NC(C)=O)n1 | 7.33%
O=C(COc1ccc(F)cc1)Nc1ccc(-n2cnnn2)cc1 | -27.2%
O=C(Nc1ccnn1C1CCN(Cc2ccc(OC(F)F)cc2)CC1)C1CCCC1 | -81.5%
CC(C)N(CCn1c(SCC(=O)N2CC(=O)Nc3ccccc32)nc2ccccc2c1=O)C(C)C | -72.5%
O=C(Nc1ccc(Cl)cn1)Nc1ccccc1F | 0.928%

Structure (SMILES) | hERG current change (%, negative = inhibition) at 1uM
CCOc1ccccc1N1CCN(C(=O)c2cc(-c3cc(OC)ccc3OC)nc3ccccc23)CC1 | 8.96%
CC(=O)Nc1ccc(S(=O)(=O)NC2(C(F)(F)F)NC(=O)N(c3ccccc3F)C2=O)cc1 (centres unmarked) | 19.3%
COC(=O)C1CCN(Cc2cc(=O)oc3cc(OC)ccc23)CC1 | -1.21%
O=C1NCCN(Cc2cccc(Oc3ccccc3)c2)C1CC(=O)N1CCCO1 (centres unmarked) | 12.1%
COC(=O)c1cc(S(=O)(=O)N2CCCCCC2)c[nH]1 | 12.4%
COc1ccc(S(=O)(=O)N(C)CC(=O)N2CCOCC2)cc1 | -2.22%
CCOC(=O)C1CCCN(CCC(=O)Nc2c(C(=O)OC)[nH]c3cc(OC)ccc23)C1 (centres unmarked) | -38%
O=C(Cc1ccc([N+](=O)[O-])cc1)N1CCN(c2ccc([N+](=O)[O-])cc2)CC1 | -82.5%
CC1CCN(CCCCOc2ccc(Br)cc2)CC1 | -30.4%
Cc1ccc(OCC(=O)N2CCCC(N3CCN(c4ccc(F)cc4)CC3)C2)cc1 (centres unmarked) | -90.2%
COc1ccc(N2CCN(CCC(=O)c3ccc4ccccc4c3)CC2)cc1 | 11.4%
CCOC(=O)C1(Cc2ccc(Cl)cc2)CCN(C(=O)c2cscn2)CC1 | -12.4%
COc1ccc(F)cc1CN1CCN(CC(=O)Nc2ccccc2C(=O)NC2CC2)CC1 | -88.8%
CCC(=O)c1ccc(N2CCN(C(=O)COc3ccccc3F)CC2)c(F)c1 | -19.1%
CC(C)C(=O)Nc1ccc2c(c1)oc1ccccc12 | 11.8%
O=C(NCC1CCCO1)C(c1ccco1)N(Cc1ccc(F)cc1)C(=O)CN1C(=O)c2ccccc2S1(=O)=O (centres unmarked) | 8.75%
CCOC(=O)N1CCN(Cc2nc(N)nc(Nc3ccc(OC)cc3)n2)CC1 | -9.74%
COCCCNC(=O)c1cc(C)nc2ccc(F)cc12 | -1.73%
O=C(N/N=C/c1ccsc1)c1ccccn1 | 16.7%
OC(CNCC1(N2CCCCC2)CCCCC1)COc1ccc(Cl)cc1Cl (centres unmarked) | -74.2%
COc1cc(Nc2c3c(nc4ccccc24)CCCC3)cc(OC)c1OC | -48.3%
CCN1C(=O)[C@H]2[C@@H](c3ccc(-c4ccc(OC)cc4)cc3)N3CCC[C@@]3(C(=O)OC)[C@H]2C1=O.O=C(O)C(F)(F)F | 11.6%
CC(Oc1ccc2ccc(=O)oc2c1)C(=O)NC1CCN(Cc2ccccc2)CC1 (centres unmarked) | -38.3%
COc1cccc(OC)c1C(=O)Nc1ccncc1 | 17.4%

Structure (SMILES) | hERG current change (%, negative = inhibition) at 1uM
O=C(Nc1ccccc1)c1nccn1Cc1ccc(F)cc1 | 11.3%
COCCCNC(=O)c1cc2c(=O)n(C)c3ccccc3c2n1C | -8.02%
O=C(CN1CCN(CC(=O)Nc2ccc(OCc3ccccc3)cc2)CC1)Nc1ccc(F)cc1 | -81.5%
Cc1c(C(=O)O)c(C(=O)O)nc2ccc(N3CCOCC3)cc12 | 10.3%
COCCCN1CCN(c2nnc3n2-c2sc(Br)cc2C(c2ccccc2Cl)=NC3)CC1.CS(=O)(=O)O | -11.9%
CN1C2C=C(N(CCc3c[nH]c4ccccc34)C(=O)c3ccc(Cl)cc3)CC1CC2.Cl (centres unmarked) | -41.4%
Cc1ccc(S(=O)(=O)N(CC(O)CN2C(=O)NC(C)(C)C2=O)c2ccccc2)cc1 (centres unmarked) | -28.4%
CCCCCCN1C2=NCCCN2c2ccccc21.Cl | -73.7%
CC(C)OCCCn1c(SC(C)C(=O)NCC2CCCO2)nc2cc(Cl)ccc2c1=O (centres unmarked) | 7.81%
COCCn1c(=O)c2c(nc3n2CC(C)CN3CCc2ccccc2)n(C)c1=O (centres unmarked) | -9.39%
COc1ccc(CC(=O)OCC(=O)N2CCCc3ccccc32)cc1 | 7.67%
Cc1sc2nc[nH]c(=O)c2c1-c1ccc(F)cc1 | 17.2%
COc1ccccc1NC(=O)COC(=O)/C=C/c1ccc2c(c1)OCO2 | 9.01%
C=CCn1c(SCC(=O)N2CCCC2)nc2c([nH]c3ccccc32)c1=O | 5.21%
COCCn1c(SCCN2CCCCC2)nc2ccccc2c1=O | -53.3%
COc1ccc(C(=O)NCc2ccc3c(c2)OCO3)c(OC)c1 | 13.6%
O=C(CCN1CCN(c2ccccc2F)CC1)Nc1ccccc1Cl | 7.43%
COc1cc(C(=O)N/N=C/c2ccc(OC)c(CN3CCN(c4ccc(F)cc4)CC3)c2)ccc1O | -52.4%
CCOc1ccc(NC(=O)CCNC(=O)Cn2cnc3ccccc3c2=O)cc1 | 18.9%
COc1ccc(NC(=S)N(CCCN2CCN(C)CC2)Cc2cccs2)cc1 | -14%
C=CCc1ccccc1OCC(O)CN1CCN(c2ccc(OC)cc2)CC1.Cl (centres unmarked) | -27.3%
COc1ccc(C2c3ccc4ccccc4c3Oc3ncn(CCO)c(=N)c32)cc1 (centres unmarked) | -61.7%
CN(C)CCCN(C(=O)c1ccc2c(c1)OCCO2)c1nc2ccc(Cl)cc2s1.Cl | -3.81%
N=c1c(C(=O)NCC2CCCO2)cc2c(=O)n3ccccc3nc2n1Cc1ccccc1 (centres unmarked) | -72.3%

Structure (SMILES) | hERG current change (%, negative = inhibition) at 1uM
Cc1oc(-c2ccc(Cl)cc2)nc1CN1CCCC(C(=O)NCc2ccco2)C1 (centres unmarked) | -56.4%
O=c1[nH]c(CN2CCN(S(=O)(=O)/C=C/c3ccccc3)CC2)nc2ccccc12 | -18.2%
COc1cc2c(cc1OC)CN(CCC(C)c1ccc(Cl)cc1)CC2.O=C(O)/C=C\C(=O)O (centres unmarked) | -50.5%
COc1ccc(C(=O)C2CCCN(Cc3cccn3-c3nccs3)C2)cc1OC (centres unmarked) | -90.2%
Cc1c(CCOC(=O)c2ccccc2)sc[n+]1CC(=O)c1ccc(Br)cc1.[Br-] | -82.8%
O=C(CN1CCN(S(=O)(=O)c2ccccc2)CC1)Nc1ccccc1C(=O)NC1CC1 | 1.22%
Cc1cc(SCC(=O)N/N=C/c2ccc(O)cc2O)c(C)cc1Br | 8.67%
CCCN1CCC(=O)N([C@H](COc2ccccc2)c2ccccc2)CC1 | -76.5%
CCOC(=O)C1(Cc2ccc(Cl)cc2)CCN(CCCn2cccn2)CC1 | -77%
CCOC(=O)c1cnc2c(OC)cccc2c1Nc1ccc2c(c1)OCCO2 | -3.26%
CC1CCN(CCOc2ccccc2-c2ccccc2)CC1.O=C(O)C(=O)O | -8.4%
CC1(C)NC(=O)N(CC(=O)N2CCN(c3ccc([N+](=O)[O-])cc3)CC2)C1=O | -29.1%
COc1ccc(C2CC(c3cccc(OC)c3OC)n3nnnc3N2)cc1 (centres unmarked) | -4.26%
O=C(/C=C/c1ccccc1Cl)N1CCN(c2ncccn2)CC1 | 7.12%
Cc1cc(N2CCCC2)nc2ccc(NC(=S)NCCCOC(C)C)cc12 | -78.6%
CCc1cccc2c(C=C(C#N)C#N)cn(CC(=O)N3CCCC3)c12 | 2.04%
CNC(=O)CN(c1cc(C)ccc1C)S(C)(=O)=O | 2.83%
N#Cc1nc(COc2ccccc2)oc1N1CCN(Cc2ccccc2)CC1 | -3.01%
COCC(=O)N1CCC(Oc2ccc(C(=O)NCc3cnc(C)cn3)cc2)CC1 | 13%
Cc1cccc(NC(=O)CCN2CCN(C)CC2)c1.Cl | 14.1%
COc1ccc(S(=O)(=O)N2CCOCC2)cc1NC(=O)c1cccc(Cl)c1 | 6.86%
C/C(N)=C(/C#N)C(=O)CSc1nc2cc(Cl)ccc2s1 | -7.65%
CC(C)CC(C)NC(=O)c1ccc(C(F)(F)F)cc1 (centres unmarked) | 10.6%

— article PMC4336329 (PLoS ONE, 2015)
